Measurements reported in PubChem BioAssay (NCI).
The panel holds about 83,000 compounds, 20% with a hit somewhere; the sample as a whole holds those more often.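 Note: values are percent growth. 100 is the growth of untreated cells, values between 100 and 0 indicate rising inhibition; between -100 and 0 indicates cell death.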 Active and inactive are the calls of the source. Rule for the calls: active = growth percent below 10; inactive = the rest.

Columns and labels:
Assay in all cases: NCI-60 one-dose screen, 48 h (100 = growth as untreated, 0 = no growth, -100 = all killed)
Conditions in all cases: 10 µM unless noted
[1] = tested on: SK-MEL-2 melanoma
[2] = tested on: EKVX NSCLC
[3] = tested on: SN12C renal
[4] = tested on: UO-31 renal
[5] = tested on: TK-10 renal
[6] = tested on: ACHN renal
[7] = tested on: CAKI-1 renal
[8] = tested on: A498 renal
[9] = tested on: CCRF-CEM leukemia
[10] = tested on: MOLT-4 leukemia

Measured: growth

Cc1c(C)c2c(c(C)c1OC(=O)CCC(=O)[O-])CCC(C)(CCCCCCCCCCC[P+](c1ccccc1)(c1ccccc1)c1ccccc1)O2 (stereo not given)
active: [1] -64.4% | [2] -25.1% | [3] -65.7% | [4] -3.37% | [5] -14.2% | [6] -5.75% | [7] -28.3% | [8] -73.9% | [9] 0.344% | [10] -25.5%

COc1cc(/C=C/c2cc(/C=C/c3ccc(O)c(OC)c3)n(C(=O)Nc3ccc(C)cc3C)n2)ccc1O
active: [1] -27.2% | [2] -14.7% | [3] 0.467% | [4] -38.7% | [6] 5.29% | [7] -36.6% | [8] -14.7% | [9] 1.54% | [10] -20.7%
inactive: [5] 15.9%

NC(=O)[C@@H]1Cc2ccccc2CN1C(=O)c1ccc2c(c1)Cc1ccccc1-2
inactive: [1] 92.8% | [2] 83.1% | [3] 92.4% | [4] 61.3% | [5] 93.4% | [6] 90.5% | [7] 80.9% | [8] 89.2% | [9] 81.9% | [10] 71.1%

Cn1cc(-c2nc(-c3c[nH]c4c(Cl)nccc34)cs2)c2ccccc21
inactive: [1] 99.2% | [2] 86.7% | [3] 94.5% | [4] 94.6% | [5] 81.2% | [6] 107% | [7] 87% | [8] 77.8% | [9] 92.3% | [10] 83.9%

CCN(CC)CCOc1ccc(/C(=C(\C)Cc2ccc(OC)cc2)c2ccc(O)cc2)cc1
inactive: [2] 66.5% | [3] 54.9% | [5] 35.8% | [6] 18.9% | [8] 92.9%
active: [1] -45.7% | [4] -34.2% | [7] -21.3% | [9] -3.51% | [10] -9%

Cc1ccc(C(=O)Nc2ccc(CN3CCN(C)CC3)c(C(F)(F)F)c2)cc1C#Cc1cnc(N)c2ccccc12
active: [1] -26.6% | [4] -34.9% | [6] -91.8% | [7] -81.6% | [8] -32.5% | [9] -15.7% | [10] -45.2%
inactive: [2] 36% | [3] 11.3% | [5] 29.9%

FC(F)(F)c1cc(N2CCCCC2)nc(NCCCNc2ccnc3cc(Cl)ccc23)n1
inactive: [1] 64.9% | [2] 48.3% | [3] 69.1% | [4] 46.8% | [5] 63.6% | [6] 65.8% | [7] 60.7% | [8] 47.8% | [9] 54% | [10] 40%

CCCCCCCCNc1ncnc2c1ncn2Cc1nnc2c3ccccc3c(Cl)nn12
inactive: [1] 16.7% | [2] 57.3% | [3] 29.7% | [4] 23.6% | [5] 43.8% | [6] 28.5% | [7] 16.7% | [8] 69.8% | [9] 24.2% | [10] 12.3%

COc1ccc(S(=O)(=O)Oc2ccc(-c3sc4cc(OS(=O)(=O)c5ccc(OC)cc5)ccc4c3C(=O)c3ccc(OCCN4CCCCC4)cc3)cc2)cc1
inactive: [1] 119% | [2] 97% | [3] 99.9% | [4] 80.7% | [5] 95% | [6] 101% | [7] 94.1% | [8] 105% | [9] 97.7% | [10] 89.3%

Clc1ccc(C2=Nn3c(nnc3-c3cc(Cl)cc(Cl)c3Cl)SC2)cc1
inactive: [1] 80.3% | [2] 70.6% | [3] 88.4% | [4] 51.6% | [5] 87.4% | [6] 58.2% | [7] 78.7% | [8] 55.9% | [9] 36.1% | [10] 26.7%

CCCCCCCCNC(=O)[C@@H](N)CSCOC(C)=O
inactive: [1] 89.1% | [2] 111% | [3] 91.7% | [4] 94.9% | [5] 105% | [6] 100% | [7] 107% | [8] 63% | [9] 45.7% | [10] 90.4%

CCOC(=O)c1ccc2c(c1)c1c(C)c3cnccc3c(C)c1n2C
active: [1] -89% | [2] -13.4% | [3] -58.2% | [4] -53.6% | [5] -65.3% | [6] -95% | [7] -25% | [8] -78.7% | [9] -2.56% | [10] 2.2%

Cc1ccccc1NC(=O)c1sc2nc3c(cc2c1N)CCCC3
inactive: [1] 26.4% | [2] 45.8% | [3] 37.3% | [4] 45.2% | [5] 57.5% | [6] 51.2% | [7] 51% | [9] 20.9% | [10] 27.4%
active: [8] -3.82%

O=c1n(C2OC(CO)C(O)C2O)ccc2nccn12 (stereo not given)
inactive: [1] 126% | [2] 108% | [3] 107% | [4] 99.8% | [5] 122% | [6] 104% | [7] 102% | [8] 95.8% | [9] 99.5% | [10] 97.9%

Cc1c(-c2cnc3ccc(Cl)cc3c2C(=O)O)nnn1-c1ccc(Cl)cc1
inactive: [1] 100% | [2] 121% | [3] 89.5% | [4] 79% | [5] 101% | [6] 94.6% | [7] 95.8% | [8] 118% | [9] 94% | [10] 94.1%

CN1CC(c2ccccc2)C(C(=O)c2ccc(Br)cc2)C12C(=O)Nc1ccccc12 (stereo not given)
inactive: [1] 99.2% | [2] 91.8% | [3] 94.5% | [4] 65.9% | [5] 109% | [6] 100% | [7] 63.2% | [8] 105% | [9] 102% | [10] 92.1%

Cc1ccc(S(=O)(=O)c2nc(-c3ccccc3)oc2S(C)=O)cc1 (stereo not given)
active: [4] -80.5% | [5] -94.8% | [6] -99.2% | [7] -98.4% | [9] -41% | [10] -29.5%
inactive: [1] 50.3% | [2] 55.6% | [3] 40.2% | [8] 75.9%

CC1=NN(c2cccc(Cl)c2)C(=O)/C1=C\C=C\c1ccccc1
inactive: [1] 74.6% | [2] 87.1% | [4] 69.7% | [5] 44.8% | [7] 52.2% | [8] 110% | [10] 28.4%
active: [3] 0.408% | [6] -51.3% | [9] 2.35%

O=C(Nc1cccc2c1C(=O)c1cccc(NC(=O)c3ccc(C(=O)Nc4cccc5c4C(=O)c4cccc(NC(=O)c6ccccc6)c4C5=O)cc3)c1C2=O)c1ccccc1
inactive: [1] 73.1% | [2] 86.5% | [3] 96.6% | [4] 72.9% | [5] 121% | [6] 99.9% | [7] 108% | [8] 117% | [9] 115% | [10] 75.2%

COC(=O)c1cc(-c2ccc(OC)c(OC)c2)[nH]c1N/N=C/c1c(Cl)cccc1Cl
inactive: [1] 53.6% | [2] 39.9% | [3] 59.1% | [4] 52.4% | [5] 57.2% | [6] 54.4% | [8] 27.6% | [9] 19.7% | [10] 39.4%
active: [7] 6.72%

CN(C)CCOc1nc2c3cc([N+](=O)[O-])ccc3nn2c2ccccc12
active: [6] -51.3% | [10] 2.34%
inactive: [1] 91.6% | [2] 67.3% | [3] 14% | [4] 23.4% | [5] 60.8% | [7] 23.6% | [8] 31.6% | [9] 11.7%

COc1cccc(C(=O)Nc2cccc(NC(=O)c3ccccn3)c2)c1
inactive: [1] 108% | [2] 94.1% | [3] 98.8% | [4] 79.5% | [5] 96.6% | [6] 100% | [7] 99.1% | [8] 93% | [9] 103% | [10] 88.6%

COc1ccc(-c2cc(-c3ccc(Nc4nc(Nc5ccc(Cl)cc5)nc(Nc5ccc(Cl)cc5)n4)cc3)no2)cc1
active: [10] 9.97%
inactive: [1] 58.1% | [2] 76.3% | [3] 94% | [4] 65.3% | [5] 108% | [6] 83.6% | [7] 83.3% | [8] 86.8% | [9] 38.9%

COC(=O)CNC(=O)c1ccc(NC(=O)c2[nH]c(C)c(Cl)c2Cl)c(O[C@H]2CCNC2)c1
inactive: [1] 108% | [2] 102% | [3] 97.5% | [4] 84.8% | [5] 104% | [6] 106% | [7] 94.9% | [8] 89.9% | [9] 91.9% | [10] 93.5%

N#Cc1c(-c2ccc(F)cc2)cc(-c2cccc(Cl)c2)[nH]c1=O
inactive: [1] 78.6% | [2] 66.9% | [3] 60.3% | [4] 54.3% | [5] 54.3% | [6] 49.4% | [7] 52.1% | [8] 80.4% | [9] 71.9% | [10] 88.3%

CC1(C)CCC[C@]23C(=O)O[C@](O)(C(=O)C4=C[C@@](C)(/C=C/CCCc5ccc6ccc7cccc8ccc5c6c78)CC[C@@]42O)[C@@H]13
active: [1] -61.8% | [2] -84.9% | [3] -94.4% | [4] -97.1% | [5] -88.7% | [6] -100% | [7] -98.5% | [8] -87.9% | [9] 0.0961% | [10] 9.46%
